Source: PubChem BioAssay
KinaseGlo FLuc = counter-screen: inhibitors of Kinase-Glo firefly luciferase | Q27757 | Kinase-Glo luciferase, ATP luminescence, 8 min | Potency, µM (highest dose often 38.3 µM), without a hit: top-dose activity change, negative = inhibition, usual class: inhibitors | 200,000 tested, 0.28% active | AID 1379; also: % is scaled to controls: 0 for no effect and ±100 for the full control effect; nearly all actives have a fitted effect of over 60% in size
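Recombinant Kinase-Glo luciferase, 10 uM ATP (linear range), luciferin; imidazole pH 7.2 / KCl / MgCl2 / Tween / BSA buffer; 8 min RT; luminescence.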
SMN2 splice enh = enhancers of SMN2 splice variant expression. AID 1458. Potency, µM (top dose mostly 46.1 µM), without a hit: top-dose activity change, positive = activation, usual class: activators. HEK293 SMN2-luciferase splicing reporter, luminescence, 30-36 h. 210,000 tested, 2.8% active; also: % of control where 0% means no effect; nearly all actives have a fitted effect of over 55% in size
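HEK293 cells carry an SMN2 […]–luciferase reporter in which exon 7 inclusion puts luciferase in frame. Cells were plated 10-12 h before compound addition, then incubated 30-36 h at 37C. ONE-Glo luminescence was read; sodium butyrate at 4.5 mM final served as control.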
NPC1 prom act = NPC1 promoter activation; Huh7 NPC1 promoter luciferase reporter, 24 h; Potency, µM (series often up to 9.22 µM), without a hit: at the highest dose activation, actives largely listed as activators; 320,000 tested, 2.4% active; AID 485313; also: % of control where 0% means no effect; nearly all actives have a fitted effect of over 60% in size
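Huh7 cells stably carrying NPC1 promoter–luciferase, plated in Opti-MEM with 10% FBS for 2 h, were exposed to compound in DMSO for 24 h at 37 °C; luciferase reagent was added for 10 min and luminescence read.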
FLuc counter = counter-screen for miR-21 project: firefly luciferase inhibitors or activators; P08659; purified FLuc, Km substrates, luminescence inhibition; Potency, µM (highest dose often 57.5 µM), without a hit: at the highest dose activity change, negative = inhibition, most hits filed as inhibitors; 360,000 tested, 6.9% active;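 also: plate controls were vehicle for no effect and reference inhibitor for full effect; nearly all actives have a fitted effect of over 55% in size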
Target sequence (P08659 whole entry, looked up): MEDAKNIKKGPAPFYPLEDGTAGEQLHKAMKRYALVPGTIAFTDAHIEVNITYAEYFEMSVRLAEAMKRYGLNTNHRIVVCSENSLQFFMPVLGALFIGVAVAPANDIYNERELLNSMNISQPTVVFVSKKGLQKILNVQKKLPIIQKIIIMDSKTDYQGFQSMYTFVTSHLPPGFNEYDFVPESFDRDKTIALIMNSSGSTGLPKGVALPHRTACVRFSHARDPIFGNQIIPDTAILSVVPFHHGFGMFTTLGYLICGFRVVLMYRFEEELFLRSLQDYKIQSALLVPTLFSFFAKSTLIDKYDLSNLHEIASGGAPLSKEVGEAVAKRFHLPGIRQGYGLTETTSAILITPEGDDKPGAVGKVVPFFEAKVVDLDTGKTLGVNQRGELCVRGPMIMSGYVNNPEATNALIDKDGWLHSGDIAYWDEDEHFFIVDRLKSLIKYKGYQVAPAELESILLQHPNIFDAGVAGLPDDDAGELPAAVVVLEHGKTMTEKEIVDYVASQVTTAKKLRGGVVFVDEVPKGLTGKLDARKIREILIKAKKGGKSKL
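Biochemical qHTS of compounds, final roughly 60 µM downward over six points, against 10 nM purified firefly luciferase using Km concentrations of substrates (10 uM D-luciferin, 10 uM ATP) in Tris acetate pH 7.5 buffer; luminescence output.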
ELG1 genotoxic = inducers of genotoxicity in HEK293T ELG1-luciferase cells | HEK293T ELG1-luciferase reporter, luminescence, 16 h | Potency, µM (highest dose often 46 µM), for inactives: top-dose activity change, positive = activation, hits mostly activators | 330,000 tested, 1.3% active | AID 504466; also: % of control where 0% means no effect; nearly all actives have a fitted effect of over 60% in size
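ELG1-luciferase HEK293T cells, 2,000/well; compound pinned in; 16 hr, 37 °C, 5% CO2; ONE-Glo, 30 min RT; luminescence on CCD imager.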
Rab9 promoter act = activates the Rab9 promoter. Huh7 Rab9 promoter-luciferase reporter, luminescence, 24 h. Potency, µM (doses to about 9.22 µM), for inactives: top-dose activation, negative = inhibition, hits mostly activators. 320,000 tested, 2.8% active. AID 485297; also: % of control where 0% means no effect; nearly all actives have a fitted effect of over 60% in size
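Huh7 cells stably carrying a Rab9 promoter-luciferase reporter, 1500 cells per well in OP-MEM I with 10% FBS, treated with compound 24 hours at 37C. Luciferase activity read by luminescence after 10 minutes with Amplite reagent.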
Active calls of the source: *; ? = inconclusive; nt = no result given; [ ] = dose if it differs, or a comment. Compounds with a hit are over-represented: about 7.5% of the library has one in this group of screens. Calls follow the shape of the dose curve; as a rule, active = well fitted curve in the direction sought with a large enough effect; inconclusive = small, poorly fitted or top-dose-only effect, or another doubt; inactive = no such curve, though single readings can be large; an effect the other way counts as inactive or inconclusive. Potency is read from the fitted curve at half-maximal effect.

SMILES	KinaseGlo FLuc	SMN2 splice enh	NPC1 prom act	FLuc counter	ELG1 genotoxic	Rab9 promoter act
Oc1ccc(O)c(-c2cnns2)c1	-1%	9%	-14%	8.5µM*	-1%	-6%
O=C(N/N=C/C=C\c1ccccc1[N+](=O)[O-])c1cc(-c2ccccc2)nc2ccccc12	-7%	0%	2%	12µM*	0%	-5%
CN(CC(=O)Nc1cccc(F)c1)C(=O)CCNC(=O)c1ccc(Br)cc1	nt	nt	8%	?	14%	25%
Cc1ccccc1-c1cc2nc(C)c(C)c(=O)n2[nH]1	nt	nt	?	19µM*	?	?
CCCn1c(=O)c2sccc2n2c(CCCC(=O)N3CCN(c4cccc(C)c4C)CC3)nnc12	nt	nt	nt	-6%	nt	nt
Cc1[nH]n(-c2ccccc2)c(=O)c1/C=N/NC(=O)c1ccc(O)cc1O	nt	nt	19%	2.1µM*	?	11%
COc1ccc(NC(=O)Nc2nnc(N(C)C3CCCCC3)s2)c(OC)c1	nt	nt	nt	-14%	nt	nt
O=C(/C=C/N1CCOCC1)c1ccc(-c2ccccc2)cc1	-4%	?	1.8µM*	11µM*	17%	3.2µM*
Oc1ccc(Br)cc1/C=N/n1c(COc2ccccc2)n[nH]c1=S	nt	nt	-3%	3%	0%	-3%
O=C(O)CCC(=O)NNC(=O)c1cccc(Cl)c1	2%	8%	0%	6%	2%	-4%
Cc1cccc(/C=N\N=C\c2cccc(C)c2)c1	nt	nt	?	8.5µM*	16%	25%
Cc1cccc(CSc2nnc(-c3ccco3)o2)c1	0%	26%	18%	?	?	16%
COc1ccc(/C=C/c2nc3ccccc3c(=O)o2)cc1	nt	nt	?	0.6µM*	0.82µM*	0.089µM*
CCOc1ccc(/C=N/NC(=O)c2cc3c(OC)cccc3[nH]2)cc1	nt	nt	-5%	?	6%	-5%
Cc1ccc(/C(N)=N/OC(=O)Oc2ccccc2)cc1	-3%	-5%	-1%	?	2%	1%
O=C(Nc1nc2ccc(S(=O)(=O)N3CCCC3)cc2s1)c1cccs1	-2%	11%	-6%	?	1%	20%
O=C(OCC(=O)N1CCC(Cc2ccccc2)CC1)c1ccccc1	-5%	-6%	-14%	12µM*	6%	?
CCN(CC)S(=O)(=O)c1cccc(C(=O)OCC(=O)c2ccc3c(c2)OCCO3)c1	-3%	-38%	-2%	0.54µM*	-1%	1%
COc1ccccc1NC(=O)c1ccccc1-c1nc(-c2ccccc2OC)no1	-8%	18%	5%	11µM*	-7%	8%
Cc1cc(C(=O)Nc2sc(C)c(C)c2C#N)no1	-6%	nt	24%	19µM*	11µM*	8%
COc1ccc(NC(=O)C(NS(=O)(=O)c2cccc3nsnc23)C(C)C)cc1OC (stereo not drawn)	nt	-2%	nt	-2%	nt	nt
CC(C)(C)c1ccc(Cn2ccc(-c3ccc4c(c3)OCO4)n2)cc1	-3%	4%	8%	27µM*	1%	12%
Cc1ccccc1CNC(=O)c1ccc2[nH]c(C)c(C)c2c1	nt	nt	nt	-16%	nt	nt
Cc1ccc(-c2cc(N)n3nc(-c4ccc(C)cc4)cc3n2)cc1	-3%	-26%	0%	1%	-3%	-1%
COc1ccc(/C=C/C(=O)Nc2cccc(S(=O)(=O)N3CCOCC3)c2)cc1OC	nt	nt	-3%	?	-2%	-4%
SMILES	KinaseGlo FLuc	SMN2 splice enh	NPC1 prom act	FLuc counter	ELG1 genotoxic	Rab9 promoter act
COc1ccccc1NC(=O)c1cc2ccccc2o/c1=N\O	-3%	-8%	29%	?	16%	4µM*
COC(=O)c1ccc(/C=C/C(=O)c2cccc(OC)c2)cc1	-9%	20%	?	9.5µM*	?	?
CN1\C(=C/C=C/C=C/C=[N+](C)C)C(C)(C)c2ccccc21	11µM*	-26%	-16%	8.5µM*	-2%	-8%
CC(C)Cn1nc(NC(=O)c2cccs2)c2cc3ccccc3nc21	nt	nt	-4%	?	-8%	-1%
CC(=O)Nc1cccc(-c2nc3ccccc3s2)c1	-3%	13µM*	?	9.5µM*	?	2.2µM*
Cc1ccc(-c2nn(-c3ccccc3)cc2/C=N/NC(=O)c2ccc(Br)o2)cc1	-2%	-93%	-3%	11µM*	-14%	6%
COc1ccccc1C(=O)NNC(=O)c1ccc(NC(=O)CC(C)C)cc1	nt	nt	1%	-12%	2%	9%
COc1ccc(C(=O)Nc2nnc(-c3ccco3)s2)cc1	-21%	1.4µM*	0.45µM*	0.48µM*	?	0.32µM*
Cc1ccc2c(c1)c1c(n2C)C(C(N)=O)CCC1 (stereo not drawn)	-3%	-2%	-1%	0%	3%	-2%
COc1ccc2oc(-c3ccc(C)c(NC(=O)c4ccc(-c5ccccc5[N+](=O)[O-])o4)c3)nc2c1	nt	6%	nt	?	nt	nt
Cc1cccc2nc(COc3ccc(-c4ccccc4)cc3)cn12	-29%	nt	26%	11µM*	10%	?
O=c1c(N2CCN(c3cccc(C(F)(F)F)c3)CC2)csc2ccccc12	nt	nt	nt	0%	nt	nt
CN(C)c1ncc2ncc(=O)n(C)c2n1	-2%	0%	nt	nt	nt	nt
CCOC(=O)c1cc(-c2ccccc2)n(CCC(=O)Nc2ccc(OC)c(Cl)c2)c1C	nt	nt	nt	-9%	nt	nt
COc1cccc(C(=O)Nc2ccc3c(c2)C(=O)c2ccccc2C3=O)c1	-5%	-15%[1.84 µM]	3.2µM*	?	?	?
CCN1C(=O)/C(=C/C=C2/Sc3ccccc3N2CCO)SC1=S	?	-48%	0%	-15%	11%	1%
O=C(O)c1cc(-c2ccc(-c3ccccc3)cc2)nc2cc3ccccc3cc12	-4%[7.66 µM]	-1%[9.22 µM]	nt	nt	nt	nt
Cc1nc2sc(C(N)=O)c(N)c2c(C)c1CC(=O)c1ccccc1	1%	24%	3.5µM*	17µM*	-6%	2.8µM*
COc1ccc(/C=N/NC(N)=S)cc1	nt	nt	1%	?	5%	1%
O=C(/C=C/c1ccccc1)NC(=S)NNC(=O)Cc1cccs1	-1%	13µM*	7%	-3%	1%	17%
S=C(Nc1ccccc1)Nc1ccc(Br)cn1	1%	-24%	-8%	-1%	3%	4%
CC1CCCCN1C(=O)CSc1nc2ccccc2nc1Cc1ccc(Cl)cc1 (stereo not drawn)	nt	nt	nt	-11%	nt	nt
COc1ccc(NC(=O)O/N=C/c2c(C)nn(C(C)(C)C)c2C)cc1	nt	nt	0.35µM*	0.38µM*	1.6µM*	0.32µM*
Cc1ccc2nc(NC(=O)c3ccccn3)sc2c1	nt	nt	?	0.17µM*	0.16µM*	?
